# Compound activity (PubChem BioAssay)
# DUX4 inh – inhibitors of DUX4-driven ZSCAN4 reporter expression, primary screen, 293T cells, Gaussia and Italica luciferase | 293T-iDUX4 ZSCAN4-Gaussia luciferase reporter, 24 h; hits give low values | activity change, negative = inhibition, % (test concentration not listed) | 37,000 compounds, 0.8% hits | AID 1224904, 2016;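 active means mean inhibition of at least 10% in the main channel, exceeding the control channel by a set limit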;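 further: 0% = median of neutral control wells and -100% = median of positive control wells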
# * = called active by the depositor; ! = not confirmed by another sample. Only a selection was taken, and hits are over-represented in it overall.
SMILES,DUX4 inh
COc1ccc(CN2CC3(C2)CN(C(=O)Nc2ccc(F)cc2)[C@@H](CO)c2[nH]c4cc(OC)ccc4c23)cc1,-39*
CO[C@H]1CN(C)C(=O)c2ccc(NC(=O)Nc3c(C)noc3C)cc2OC[C@H](C)N(C)C[C@H]1C,3
CC(=O)N1CC[C@@H]2[C@@H](CO)Nc3ccc(-c4cccc(F)c4)cc3[C@@H]21,13
CO[C@H]1CN(C)C(=O)c2cc(NS(=O)(=O)CC(F)(F)F)ccc2OC[C@H](C)N(Cc2cccnc2)C[C@@H]1C,2
C[C@H]1CC=CC[C@@H](c2ccc3c(c2)OCO3)NC(=O)[C@H](Cc2ccccc2)N(C)C(=O)c2ccccc2O1 (mixture of isomers),-2
COCC#Cc1ccc([C@H]2[C@@H](CO)N3CCCCN(C(=O)Nc4cc(F)ccc4F)C[C@H]23)cc1,-23*
OC[C@H]1[C@@H](c2ccc(C#CC3(O)CCCC3)cc2)[C@H]2CN(Cc3ccncc3)CCCCN21,15
C[C@@H]1CC=CC[C@H](c2ccc(F)cc2)NC(=O)[C@H](C)N(C)C(=O)c2ccccc2O1 (mixture of isomers),-1
C[C@H](CO)N1C[C@H](C)[C@@H](CN(C)C(=O)Nc2ccc3c(c2)OCO3)Oc2c(NC(=O)Cc3cn(C)c4ccccc34)cccc2C1=O,-2
Cc1ccccc1S(=O)(=O)N1C[C@@H]2N[C@H](C1)C2c1ccc(-c2ccc(C#N)cc2)cc1 (stereo partly specified),-69*!
COc1ccc(CN2CC3(CCN(C(=O)c4ccccc4)CC3)c3c([nH]c4cc(OC)ccc34)[C@@H]2CO)cc1,-2
O=C(C[C@@H]1C[C@H]2c3cc(NC(=O)Nc4ccc(C(F)(F)F)cc4)ccc3O[C@H]2[C@H](CO)O1)NCCc1ccccc1,-47*
C[C@@H]1CN([C@H](C)CO)C(=O)c2c(c3ccccc3n2C)-c2ccccc2CO[C@@H]1CN(C)S(=O)(=O)CC(F)(F)F,-1
C/C=C/c1cccc(-c2nc(C(=O)NC3CCC3)cc3c2[C@H](CCO)N([S@@](=O)C(C)(C)C)C3)c1,1
C/C=C/c1ccc([C@@H]2[C@@H](CO)N3CCCCN(S(=O)(=O)c4ccc(F)cc4)C[C@@H]23)cc1,-3
Cc1cccc(S(=O)(=O)N2CCCCN3[C@H](CO)[C@@H](c4ccc(C#C[C@@H](C)O)cc4)[C@H]3C2)c1,12
CO[C@@H]1CN(C)C(=O)c2cc(NC(=O)C3CCOCC3)ccc2OC[C@H](C)N(C(C)=O)C[C@@H]1C,8
O=C(c1cccc(F)c1)N1CCCCN2[C@H](CO)[C@H](c3ccc(-c4ccccc4)cc3)[C@H]2C1,3
COc1ccc2c3c([nH]c2c1)[C@H](CO)N(Cc1cccc(Cl)c1)CC31CCN(C(C)=O)CC1,-67*
Cc1ccc(-c2ccc(C3[C@@H]4CN(Cc5ccccc5)C[C@H]3N4)cc2)cc1 (stereo partly specified),6
CN(C)C(=O)[C@@H]1[C@@H](CO)[C@@H]2Cn3c(ccc(-c4ccccc4F)c3=O)[C@H]1N2C,-2
CCS(=O)(=O)N1CC(=O)N2[C@@H](CO)[C@H](c3ccc(-c4ccccc4C)cc3)[C@@H]2C1,6
OC[C@H]1[C@H](c2ccccc2)C2(CN(Cc3ccccc3F)C2)N1Cc1ccccc1F,-35*
Cc1ccccc1S(=O)(=O)N1CC[C@H]2[C@@H](CO)N(C)c3ccc(Br)cc3[C@H]21,-3
CCS(=O)(=O)N1CCCCN2[C@H](CO)[C@@H](c3ccc(-c4ccccc4C)cc3)[C@@H]2C1,10
SMILES,DUX4 inh
Cc1cccc(-c2ccc([C@@H]3[C@@H](CO)N4CCCCN(CCC(F)(F)F)C[C@@H]34)cc2)c1,-56*
COc1ccc2c3c([nH]c2c1)[C@H](CO)N(Cc1ccccc1F)CC31CCN(S(C)(=O)=O)CC1,10
C[C@H](CO)N1C[C@H](C)[C@@H](CN(C)C(=O)Cc2ccccn2)Oc2ncc(C#CC3CCCC3)cc2C1=O,7
CO[C@@H](C(=O)N(C)C[C@@H]1OCc2ccccc2-c2c(n(C)c3ccccc23)C(=O)N([C@@H](C)CO)C[C@H]1C)c1ccccc1,2
COc1cccc(-c2ccc(C3[C@@H]4CN(S(=O)(=O)c5ccccc5)C[C@H]3N4)cc2)c1 (stereo partly specified),-20*
COc1ccc(C#Cc2ccc3c(c2)[C@@H]2[C@@H](CCN2C(=O)c2ccccc2F)[C@@H](CO)N3)cc1,11
C[C@H](O)C#Cc1ccc([C@@H]2[C@H](CO)N3CCCCN(S(=O)(=O)c4ccccc4)C[C@@H]23)cc1,1
CO[C@@H]1CN(C)C(=O)c2ccc(NC(=O)c3cccc(F)c3)cc2OC[C@@H](C)N(C(C)=O)C[C@H]1C,3
COC(=O)[C@H]1[C@H](CO)[C@H]2Cn3c(ccc(-c4ccccc4)c3=O)[C@H]2N1CCc1ccccc1,-5
OC[C@H]1[C@H](c2ccc(-c3cccc(F)c3)cc2)[C@@H]2CN(CCC(F)(F)F)CCCCN12,-47*
COc1cccc(NC(=O)N(C)C[C@H]2OCc3ccccc3-c3ccccc3C(=O)N([C@@H](C)CO)C[C@@H]2C)c1,2
